Results taken from paper PMC4081100, “A DNA-binding-site landscape and regulatory network analysis for NAC transcription factors in Arabidopsis thaliana”.

How the values were obtained:
Test in all cases: universal protein binding microarray (PBM); transcription factors of Arabidopsis thaliana; high values mean tight binding
Settings in all cases: protein: recombinant; tags: GST; chain copies: 2; dsDNA, one strand shown
[1] = molecular target: T1, GST-ANAC092(1-176) (Arabidopsis thaliana, UniProt Q9FKA0 1-176)
T1 sequence: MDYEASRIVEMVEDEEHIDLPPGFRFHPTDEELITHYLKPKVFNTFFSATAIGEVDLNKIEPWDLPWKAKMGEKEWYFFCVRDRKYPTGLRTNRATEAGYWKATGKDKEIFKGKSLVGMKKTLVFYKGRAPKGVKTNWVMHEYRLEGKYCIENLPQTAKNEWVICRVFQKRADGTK
Procedure, shortened: (§1)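 GST-tagged proteins (NAC-domain, full-length or DNA-binding-domain) were induced in cells, with zinc acetate supplied for zinc-finger proteins, then purified on glutathione–Sepharose 4B. Each was tested in duplicate at 200 to 500 nM final on custom all-10-mer Agilent 4 × 180K arrays rendered double-stranded by primer extension. The binding value is the normalised enrichment score (E-score) across gapped and ungapped 8-mers.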

[2] = molecular target: GST-NTL6(1-168) (Arabidopsis thaliana, UniProt Q9SCK6 1-168)
GST-NTL6(1-168), sequence (Q9SCK6 1-168): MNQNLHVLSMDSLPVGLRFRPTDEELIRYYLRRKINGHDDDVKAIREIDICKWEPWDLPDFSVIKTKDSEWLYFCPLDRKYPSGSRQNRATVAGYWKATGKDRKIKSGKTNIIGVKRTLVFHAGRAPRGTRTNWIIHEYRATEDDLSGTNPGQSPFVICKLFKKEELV
Procedure, shortened: as §1

[3] = molecular target: T2, GST-ANAC019 NAC domain (Arabidopsis thaliana, UniProt Q9C932 14-162)
T2 sequence: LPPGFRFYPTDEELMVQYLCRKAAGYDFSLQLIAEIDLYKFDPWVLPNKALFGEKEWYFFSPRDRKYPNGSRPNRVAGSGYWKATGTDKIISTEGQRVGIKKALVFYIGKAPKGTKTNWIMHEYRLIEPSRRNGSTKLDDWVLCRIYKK
Procedure, shortened: as §1

[4] = molecular target: T3, GST-ANAC055(1-171) (Arabidopsis thaliana, UniProt Q9LDY8 1-171)
T3 sequence: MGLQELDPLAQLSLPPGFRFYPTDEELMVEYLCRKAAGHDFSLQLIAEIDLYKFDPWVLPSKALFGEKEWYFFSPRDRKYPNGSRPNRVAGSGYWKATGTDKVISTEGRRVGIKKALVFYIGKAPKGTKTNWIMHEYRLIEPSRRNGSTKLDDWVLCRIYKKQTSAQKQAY
Procedure, shortened: as §1

[5] = molecular target: T4, GST-ATAF1 NAC domain (Arabidopsis thaliana, UniProt Q39013 7-158)
T4 sequence: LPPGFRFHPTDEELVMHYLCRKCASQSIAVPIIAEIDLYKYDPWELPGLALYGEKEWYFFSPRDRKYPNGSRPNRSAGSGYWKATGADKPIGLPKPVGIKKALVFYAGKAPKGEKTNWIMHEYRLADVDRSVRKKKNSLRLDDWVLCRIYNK
Procedure, shortened: as §1

[6] = molecular target: T5, GST-ANAC092(1-285) full length (Arabidopsis thaliana, UniProt Q9FKA0 1-285)
T5 sequence: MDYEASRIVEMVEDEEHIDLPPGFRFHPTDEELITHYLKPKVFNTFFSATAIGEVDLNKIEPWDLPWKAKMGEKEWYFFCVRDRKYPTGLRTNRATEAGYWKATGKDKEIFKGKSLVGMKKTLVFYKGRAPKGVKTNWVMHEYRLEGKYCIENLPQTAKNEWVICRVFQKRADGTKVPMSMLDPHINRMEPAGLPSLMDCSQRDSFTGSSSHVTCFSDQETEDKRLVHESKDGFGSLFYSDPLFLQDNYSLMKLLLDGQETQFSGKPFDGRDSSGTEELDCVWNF
Procedure, shortened: as §1

[7] = molecular target: T6, GST-NAP(1-166) (Arabidopsis thaliana, UniProt O49255 1-166)
T6 sequence: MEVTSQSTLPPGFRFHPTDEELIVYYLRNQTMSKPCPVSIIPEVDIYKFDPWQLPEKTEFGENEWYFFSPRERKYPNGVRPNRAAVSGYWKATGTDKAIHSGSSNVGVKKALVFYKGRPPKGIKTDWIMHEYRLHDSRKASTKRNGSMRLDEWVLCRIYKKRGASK
Procedure, shortened: as §1

[8] = molecular target: T7, GST-NST2(1-184) (Arabidopsis thaliana, UniProt Q9M274 1-184)
T7 sequence: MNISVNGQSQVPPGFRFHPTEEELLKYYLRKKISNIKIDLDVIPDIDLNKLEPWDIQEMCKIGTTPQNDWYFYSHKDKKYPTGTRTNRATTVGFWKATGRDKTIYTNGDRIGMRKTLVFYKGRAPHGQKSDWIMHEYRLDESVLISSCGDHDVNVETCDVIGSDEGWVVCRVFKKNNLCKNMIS
Procedure, shortened: as §1

[9] = molecular target: T8, GST-NTL8 NAC domain (Arabidopsis thaliana, UniProt Q9XIN7 14-156)
T8 sequence: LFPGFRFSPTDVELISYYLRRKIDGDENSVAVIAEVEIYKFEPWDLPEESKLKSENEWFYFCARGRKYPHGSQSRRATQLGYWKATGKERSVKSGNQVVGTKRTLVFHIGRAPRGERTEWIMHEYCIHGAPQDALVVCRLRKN
Procedure, shortened: as §1

[10] = molecular target: T9, GST-SND1(1-203) (Arabidopsis thaliana, UniProt Q9LPI7 1-203)
T9 sequence: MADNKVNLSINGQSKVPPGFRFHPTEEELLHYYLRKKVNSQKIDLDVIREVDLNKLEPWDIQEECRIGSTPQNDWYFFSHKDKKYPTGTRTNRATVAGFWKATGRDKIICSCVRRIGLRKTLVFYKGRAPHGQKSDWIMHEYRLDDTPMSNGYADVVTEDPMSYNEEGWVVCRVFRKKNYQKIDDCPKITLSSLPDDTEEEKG
Procedure, shortened: as §1

[11] = molecular target: T10, GST-VND3 NAC domain (Arabidopsis thaliana, UniProt Q9FH59 12-162)
T10 sequence: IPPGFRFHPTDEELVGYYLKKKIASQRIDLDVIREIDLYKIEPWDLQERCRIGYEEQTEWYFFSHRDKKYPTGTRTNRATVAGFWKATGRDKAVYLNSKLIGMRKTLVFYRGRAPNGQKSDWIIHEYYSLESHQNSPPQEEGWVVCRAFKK
Procedure, shortened: as §1

[12] = molecular target: T11, GST-VND7 NAC domain (Arabidopsis thaliana, UniProt Q9C8W9 9-158)
T11 sequence: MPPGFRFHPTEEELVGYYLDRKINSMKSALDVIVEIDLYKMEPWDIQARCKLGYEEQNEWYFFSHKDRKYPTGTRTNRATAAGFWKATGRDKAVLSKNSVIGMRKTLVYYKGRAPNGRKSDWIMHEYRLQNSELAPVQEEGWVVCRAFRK
Procedure, shortened: as §1

Sequence	binding signal [1] [E-score]	binding signal [2] [E-score]	binding signal [3] [E-score]	binding signal [4] [E-score]	binding signal [5] [E-score]	binding signal [6] [E-score]	binding signal [7] [E-score]	binding signal [8] [E-score]	binding signal [9] [E-score]	binding signal [10] [E-score]	binding signal [11] [E-score]	binding signal [12] [E-score]
CCACGTAA	0.359	0.0826	0.432	0.37	0.306	0.393	0.308	0.157	0.167	0.0962	0.326	0.341
GCGTAAAA	0.261	0.0562	0.15	0.087	0.185	0.247	0.0952	0.239	0.107	0.407	0.197	0.174
CACACGCA	0.453	0.0743	0.389	0.321	0.248	0.47	0.375	0.229	0.141	0.327	0.375	0.353
GGAGGTAA	0.079	0.202	0.0898	0.0701	0.137	0.122	0.146	0.106	0.435	0.19	0.139	0.0814
CACGTTTC	0.424	0.107	0.381	0.375	0.383	0.432	0.332	0.286	0.217	0.299	0.262	0.298
CACGGCAA	0.457	0.0683	0.471	0.44	0.364	0.456	0.36	0.256	0.0895	0.123	0.456	0.444
AGGAAACG	0.207	0.125	0.0614	0.149	0.208	0.132	0.183	0.132	0.451	0.224	0.109	0.112
TTACGAAA	0.396	0.121	0.248	0.221	0.278	0.409	0.087	0.227	0.067	0.434	0.26	0.233
ATGACGTA	0.443	0.0683	0.372	0.346	0.374	0.437	0.404	0.317	0.098	0.446	0.437	0.386
AATTGCGT	0.451	0.0568	0.394	0.395	0.319	0.46	0.432	0.294	0.0923	0.412	0.415	0.418
GTGAAGAA	0.238	0.244	0.305	0.215	0.316	0.197	0.164	0.129	0.403	0.182	0.304	0.288
GAAGGAAC	0.189	0.445	0.172	0.172	0.0557	0.204	0.148	0.249	0.45	0.337	0.114	0.181
AACGTAAC	0.335	0.15	0.15	0.212	0.253	0.37	0.315	0.324	0.143	0.419	0.278	0.269
AAGGGTAA	0.117	0.194	0.127	0.0999	0.0524	0.134	0.117	0.126	0.444	0.117	0.223	0.0677
GTAAGAAA	0.296	0.422	0.224	0.206	0.311	0.332	0.101	0.289	0.214	0.303	0.16	0.19
ACGCAAAT	0.418	0.0591	0.268	0.232	0.262	0.42	0.235	0.265	0.0579	0.325	0.325	0.281
CAAGTAAC	0.352	0.316	0.134	0.203	0.0948	0.408	0.0502	0.298	0.185	0.301	0.209	0.0947
